9 compounds from PubChem BioAssay (NCI) can be followed below.

Some test systems named below: MDA-MB-231 breast; HT29 colon; OVCAR-5 ovarian; OVCAR-4 ovarian; SK-OV-3 ovarian; IGROV1 ovarian; OVCAR-3 ovarian; HS 578T breast; NCI/ADR-RES ovarian; BT-549 breast; MDA-MB-435 melanoma; SW-620 colon; MCF7 breast; HCT-116 colon; HCC-2998 colon; KM12 colon; T-47D breast; LOX IMVI melanoma.
Assay in all cases: NCI-60 one-dose screen, 48 h (100 = growth as untreated, 0 = no growth, -100 = all killed)
Common to all, as to conditions: 10 µM

The panel holds about 83,000 compounds, 20% with a hit somewhere; the sample as a whole holds those more often.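 Single-concentration screen, 48 h exposure, 96-well plates. Endpoint: percent growth. Below 10 = active.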 Unmarked numbers belong to inactive results. Calls of active or inactive are those of the source.

With `Cn1cc(-c2cc(N)n3nc(-c4cn(C)c5ccccc45)cc3n2)c2cc(F)ccc21`, the growth with MDA-MB-231 breast is -56% (active); in the test with HT29 colon it was -72.2% (active); with OVCAR-5 ovarian, -52.6% (active); in the test with OVCAR-4 ovarian, -38.2% (active); in the test with SK-OV-3 ovarian it was -77.7% (active); with IGROV1 ovarian, -41.5% (active). The growth with OVCAR-3 ovarian is -75% (active); in the test on HS 578T breast, -24.1% (active); with NCI/ADR-RES ovarian, -21.1% (active); with BT-549 breast, -69.9% (active); in the test with MDA-MB-435 melanoma, -81.1% (active); in the test on SW-620 colon, -54.4% (active). In addition, the growth with MCF7 breast was -56.2% (active); in the test with HCT-116 colon, -92.1% (active); in the test with HCC-2998 colon it was -80.5% (active); in the test on KM12 colon, -69.1% (active).

`Cn1cc(-c2cc3nc(-c4c[nH]c5ccccc45)cc(N)n3n2)c2cc(Cl)ccc21`: the growth was -69.4% (active) in the test with MDA-MB-231 breast; -86.4% (active) with OVCAR-5 ovarian; -73.8% (active) with OVCAR-4 ovarian; -64.5% (active) with IGROV1 ovarian; -80% (active) with OVCAR-3 ovarian; -22.2% (active) with HS 578T breast. For the same compound, the growth in the test on NCI/ADR-RES ovarian was -48.5% (active); in the test on T-47D breast, -85.5% (active); with MDA-MB-435 melanoma, -93.1% (active); in the test on SW-620 colon, -61% (active); with MCF7 breast, -85.9% (active); in the test on HCT-116 colon, -84.6% (active). The growth was -84.1% (active) in the test on HCC-2998 colon and -82.2% (active) with KM12 colon.

`COc1ccc(Cc2nn(CC(=O)N/N=C/c3ccc([N+](=O)[O-])cc3)c(=O)c3c(C)noc23)cc1`: the growth in the test on MDA-MB-231 breast was 61.2%; in the test with HT29 colon, 96.2%; in the test with LOX IMVI melanoma, 26.4%; with OVCAR-5 ovarian, 90.2%; in the test with OVCAR-4 ovarian it was 1.77% (active); in the test on SK-OV-3 ovarian, 103%. Also, the growth is 45.1% with OVCAR-3 ovarian; 48.8% with HS 578T breast; 73.9% in the test on NCI/ADR-RES ovarian; 73.5% in the test on T-47D breast; 71.7% in the test on MDA-MB-435 melanoma; 60.9% in the test with SW-620 colon. The growth was 55% in the test with MCF7 breast, 27% in the test on HCT-116 colon, 105% in the test on HCC-2998 colon and 79.7% in the test on KM12 colon.

`C#C[C@]1(O)CC[C@H]2[C@@H]3CC=C4c5sc(Nc6cc(C)cc(C)n6)nc5CC[C@]4(C)[C@H]3CC[C@@]21C`: the growth in the test on MDA-MB-231 breast was -44.9% (active); with OVCAR-5 ovarian it was -21.9% (active); in the test with OVCAR-4 ovarian, 25.6%; in the test on SK-OV-3 ovarian, -62.4% (active); in the test with IGROV1 ovarian it was 26.2%; in the test on OVCAR-3 ovarian it was -3.49% (active). Besides, the growth with HS 578T breast is -20.5% (active); with NCI/ADR-RES ovarian, 0.407% (active); in the test on MDA-MB-435 melanoma, -6.28% (active); with SW-620 colon, -86.9% (active); with MCF7 breast, -89.7% (active); in the test on HCT-116 colon, -56.1% (active). Moreover, the figures for the growth in the test on HCC-2998 colon and in the test with KM12 colon were 1.37% (active) and -16.7% (active), respectively.

For `COc1ccc(C2OC[C@@]3(C)C4CC[C@]5(C)C(CC=C6C7CC(C)(C)CC[C@]7(C(=O)O)CC[C@]65C)[C@@]4(C)C[C@@H](O)[C@@H]3O2)cc1` (stereo partly drawn), the growth with MDA-MB-231 breast is 110%; with HT29 colon, 70.8%; in the test on LOX IMVI melanoma it was 70.8%; with OVCAR-5 ovarian, 108%; in the test with OVCAR-4 ovarian it was 86.9%; in the test with SK-OV-3 ovarian, 132%. Further, the growth with OVCAR-3 ovarian was 74.1%; in the test with HS 578T breast, 85.3%; in the test with NCI/ADR-RES ovarian, 87.1%; in the test with BT-549 breast, 82.4%; with MDA-MB-435 melanoma it was 97%; in the test with SW-620 colon, 69.9%. The growth was 50.9% in the test on MCF7 breast, 43.3% with HCT-116 colon, 101% in the test on HCC-2998 colon and 54.4% in the test with KM12 colon.

Take `CC1(C)CC[C@]2(C(=O)O)CC[C@]3(C)C(=CCC4[C@@]5(C)C[C@@H](O)[C@@H]6OC(c7cccc(F)c7)OC[C@@]6(C)C5CC[C@]43C)C2C1` (stereo partly drawn): the growth is 60.7% in the test on MDA-MB-231 breast; 73.2% in the test with OVCAR-5 ovarian; 54.6% in the test with OVCAR-4 ovarian; 82.7% in the test with SK-OV-3 ovarian; 75.4% in the test on IGROV1 ovarian; 37.9% with OVCAR-3 ovarian. The growth in the test on HS 578T breast was 66.4%; with NCI/ADR-RES ovarian it was 43.7%; with T-47D breast, 38.9%; in the test with MDA-MB-435 melanoma, 58.1%; in the test on SW-620 colon, 31%; with MCF7 breast, 21.5%. For the same compound, the results for the growth with HCT-116 colon, in the test on HCC-2998 colon and in the test with KM12 colon were 9.3% (active), 37.5% and 21.3%, respectively.

For `COc1cc(-c2nc3ccc(C)cc3[nH]2)ccc1OCc1nnc(-c2ccccc2Br)o1`, the growth in the test on MDA-MB-231 breast is 69.7%; with HT29 colon it was 20%; in the test on LOX IMVI melanoma, 71.8%; in the test on OVCAR-5 ovarian, 77.5%; in the test with OVCAR-4 ovarian it was 80.7%; in the test on OVCAR-3 ovarian, 75.7%. The growth with HS 578T breast was 62.2%; with NCI/ADR-RES ovarian it was 75%; in the test with MDA-MB-435 melanoma, 85.4%; in the test with SW-620 colon, 91.9%; in the test with MCF7 breast, 44.4%; in the test with HCT-116 colon it was 61%. For the same compound, the results for the growth with HCC-2998 colon and with KM12 colon were 77.2% and 65.9%, respectively.

Regarding `Fc1ccc(/C=C/c2nc3ccccc3n3c(-c4ccc(Cl)cc4)nnc23)cc1`, the growth in the test with MDA-MB-231 breast was 70%; in the test on LOX IMVI melanoma, -89.2% (active); with OVCAR-5 ovarian it was 96.3%; in the test with OVCAR-4 ovarian it was 69%; in the test with OVCAR-3 ovarian it was 76.9%; in the test with HS 578T breast, 80.5%. In addition, the growth is 70.4% with NCI/ADR-RES ovarian; 79.3% with BT-549 breast; 78.4% in the test on MDA-MB-435 melanoma; 44.3% with SW-620 colon; 12.9% in the test on MCF7 breast; 41.8% in the test with HCT-116 colon. Moreover, the figures for the growth in the test with HCC-2998 colon and in the test on KM12 colon were 102% and 80.2%, respectively.

As for `O=C1S/C(=C\c2ccc([N+](=O)[O-])cc2)C(=O)N1CCN1CCCCC1`, the growth with MDA-MB-231 breast is 102%; with LOX IMVI melanoma, 98.6%; in the test with OVCAR-5 ovarian, 114%; with OVCAR-4 ovarian it was 111%; with OVCAR-3 ovarian, 116%; in the test on HS 578T breast it was 115%. The growth in the test on NCI/ADR-RES ovarian was 109%; in the test with BT-549 breast, 118%; in the test on MDA-MB-435 melanoma it was 102%; in the test on SW-620 colon, 113%; in the test with MCF7 breast, 94.2%; in the test with HCT-116 colon, 105%. The growth is 104% in the test on HCC-2998 colon and 105% in the test with KM12 colon.
